Source: PubChem BioAssay
HT1080 IDH1KD tx – HT-1080 IDH1 knockdown cell toxicity (counter line); HT-1080 IDH1 knockdown viability, ATP luminescence, 48 h; Potency, µM (top dose mostly 46.1 µM), for inactives: top-dose activity, negative = toxicity, hits mostly cytotoxic; hit rate 2% among 360,000;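 further: potency means the concentration at half of the fitted maximal effect; 0% = DMSO wells and -100% = cell-free medium wells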
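Viability of IDH1-knockdown HT-1080 fibrosarcoma cells was assessed by CellTiter-Glo after 48 h at 37 °C with titrated compound; concentration-effect curves were classified by fit quality and response size.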
ELG1 DNA repair – ELG1-dependent DNA repair inhibition; HEK293T ELG1-luciferase reporter, luminescence, 16 h; DNA damage induced by 5-fluorouridine; Potency, µM (titrated, usually from 46.1 µM), for the others: top-dose activity change, negative = inhibition, usual class: inhibitors; hit rate 2.3% among 330,000; further: potency means the concentration at half of the fitted maximal effect; nearly all actives have a fitted effect of over 55% in size
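In this reporter screen, reduction of luminescence relative to DMSO vehicle indicated activity. Compounds and 5-fluorouridine were added together to 2,000 cells per well, incubated for 16 hr at 37 °C, then developed with ONE-Glo.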
IL-1B inflam inh – inhibitors of inflammasome signaling (IL-1 beta secretion). hit rate 4.7% among 360,000. AID 743279. activity change, % at 57.5 µM. THP-1 LPS/ATP IL-1B secretion, AlphaLISA, 16 h; active compounds read low; in the data active means activity change below about -50%; inconclusive means mostly about -30% to -49%
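THP-1 cells pretreated 1 hr with compounds (up to 57.5 uM final), then stimulated with LPS (250 ng/mL final) plus ATP (1.25 mM final); secreted IL-1B measured by AlphaLISA after 16 hr, decreased signal indicating inhibition.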
TDP1 cell noCPT – qHTS for Inhibitors of human tyrosyl-DNA phosphodiesterase 1 (TDP1): qHTS in cells in absence of CPT. DT40 Tdp1-/- hTDP1 cells, no CPT, ATP luminescence, 48 h. Potency, µM (top dose mostly 46.2 µM), inactives show at the top dose activity change, negative = growth inhibition, hits mostly inhibitors. hit rate 15% among 420,000. AID 686978, 2013; further: potency means the concentration at half of the fitted maximal effect; nearly all actives have a fitted effect of over 55% in size
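Growth kinetics read by CellTiter-Glo luminescence after ≥48 hr at 37 °C. Cells: DT40 Tdp1-/- stably carrying human TDP1, 400 per well, compound exposure in the absence of CPT (DMSO vehicle).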
DT40 TDP1 CPT – DT40-hTDP1 cell growth loss with CPT; hit rate 12% among 420,000; chicken DT40 Tdp1-/-;hTDP1 cells + 20 nM CPT, ATP luminescence, 48 h; Potency, µM (highest dose often 46.2 µM), without a hit: top-dose activity change, negative = growth inhibition, most hits filed as inhibitors; further: potency means the concentration at half of the fitted maximal effect; nearly all actives have a fitted effect of over 55% in size
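Cell growth measured by CellTiter-Glo luminescence after a minimum 48 h, 37 C compound exposure with 20 nM CPT in Tdp1-knockout DT40 cells stably expressing hTDP1, seeded 400/well; qHTS titration format.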
HT1080-NT tox – kills 2HG-producing HT-1080-NT fibrosarcoma cells; HT-1080-NT fibrosarcoma viability, CellTiter-Glo ATP luminescence, 48 h; Potency, µM (highest dose often 46.1 µM), for inactives: top-dose activity, negative = less viability, actives largely listed as cytotoxic; hit rate 1.6% among 360,000;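 further: NT is the 2HG producing partner of a matched IDH1 knockdown line; potency means the concentration at half of the fitted maximal effect; 0% = DMSO-treated cells and -100% = media-only wells without cells; nearly all actives have a fitted effect of over 55% in size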
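750 cells/well, RPMI + 5% FBS; 2 h settle, compound pin-transfer, 48 h at 37 degrees C. CellTiter-Glo 10 min RT, luminescence. Normalized to DMSO and media-only wells.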
Active calls of the source: *; ? = inconclusive; · = no result shown; [ ] = remark or other dose. Rows were chosen to be rich in hits. Some 19% of all compounds tested hit in one or more screens of this group. Unless noted, the call rests on the fitted dose curve; in most records, active means well fitted curve in the direction sought with a large enough effect; inconclusive means small, poorly fitted or top-dose-only effect, or another doubt; inactive means no such curve, though single readings can be large; an effect the other way counts as inactive or inconclusive. Unless noted, on the % scale 0 is the no-effect control and ±100 the full control effect.

SMILES | HT1080 IDH1KD tx | ELG1 DNA repair | IL-1B inflam inh | TDP1 cell noCPT | DT40 TDP1 CPT | HT1080-NT tox
O=C(N/N=C/c1cc2c(cc1Br)OCO2)c1c[nH]c2ccccc12 | -10% | -2% | ? | 21µM* | ? | -14%
CCN(CC)CCCNC(=O)/C=C/C(=O)O | 3% | 0% | -1 | 21µM* | 18µM* | -4%
COc1ccc(CN(C)C(=O)c2ccc3c(=O)n4c(nc3c2)CCC4)cc1 | 8% | ? | 22 | -1% | 6% | 20%
COc1ccccc1CNC(=O)c1nnn(CC(=O)Nc2c(C)cccc2C)c1N | · | · | · | 6% | -3% | ·
CC(C)n1cc(C#N)c(N)n1 | 22% | · | 18 | -5% | 4% | 8%
CCN(CC(=O)Nc1ccccc1C(F)(F)F)C(=O)c1ccc2c(=O)n3c(nc2c1)CCC3 | 11% | 3% | 6 | 13% | 8% | 13%
CCOC(=O)[C@]12CCCC=C1N(CCc1ccc(OC)c(OC)c1)C(=O)[C@H](CC(=O)NCc1ccccc1)C2 | 6% | · | ? | 13µM* | 16µM* | -7%
O=C(Nc1ccc(CN2CCOCC2)cc1)c1cccc(-c2cc3ccccc3oc2=O)c1 | ? | ? | ? | ? | 16µM* | -25%
Cc1c(-c2nc(-c3cccnc3)no2)cccc1[N+](=O)[O-] | -25% | ? | 19 | 18µM* | 18µM* | -25%
Cc1ccc(NC(=O)c2nc(S(C)(=O)=O)ncc2N(Cc2ccco2)Cc2ccccc2F)c(C)c1 | · | · | · | 9.2µM* | 12µM* | ·
COc1ccccc1NS(=O)(=O)c1cccc(C(=O)NCC(c2cccs2)N(C)C)c1 (stereo unspecified) | -1% | · | 10 | -17% | ? | -4%[9.24 µM]
CCCCC(O)(c1ccc(CC)cc1)C(CN1CCOCC1)c1ccccc1 (stereo unspecified) | ? | ? | -54* | ? | ? | ?
COc1ccc(C(=O)COC(=O)/C=C/c2ccccc2)c(OC)c1 | 11% | ? | -18 | 9% | -3% | 0%
CCCCNC(=O)CSc1nc2ccccc2nc1Cc1ccc(Cl)cc1 | · | · | · | -8% | -5% | ·
COc1ccc(/C=C/c2c(-c3ccc(OC)cc3)oc(=O)c3cc(OC)c(OC)cc23)cc1 | 10% | 5.8µM* | 25 | ? | ? | -3%
N#CC(C(=O)NCCc1ccccc1)c1nc2ccccc2nc1N1CCCCC1 (stereo unspecified) | -2% | -2% | -3 | -27% | 21µM* | -1%
c1ccc(-c2ccccc2OCCOCCN2CCc3ccccc3C2)cc1 | ? | ? | -75* | 12µM* | ? | ?
CC(C)C[C@H]1CNC(=S)N1C[C@H]1CCCN1C[C@H](Cc1ccc(O)cc1)N1C[C@H](Cc2ccccc2)N(CCc2ccccc2)C1=S | -4% | · | -22 | ? | ? | -19%
Cc1[nH]nc(C(F)(F)F)c1N=NN1CCOCC1 | ? | · | -10 | 3.3µM* | 2.6µM* | ?
CCc1cc(C(=O)N/N=C/c2ccc(O)cc2O)c2ccccc2n1 | ? | ? | 131 | ? | 8.2µM* | ?
Clc1ccc(-c2c[n+](Cc3ccc(Cl)c(Cl)c3)c3n2CCC3)cc1 | · | -13% | · | · | · | ·
CCOc1ccc(CCNC(=O)c2ccc(CS(=O)(=O)Cc3ccccc3Cl)o2)cc1OCC | · | · | · | 23µM* | 16µM* | ·
O=C(NCc1ccco1)c1ccc(-c2ccc3nccn3c2)cc1 | ? | · | -101* | ? | 23µM* | 11%
CC1=NN(C(=O)c2cccnc2)C(O)(C(F)(F)F)C1 (stereo unspecified) | ? | 7% | 11 | -12% | -12% | ?
CCOC(=O)c1c(C)c(C(=O)NCc2ccccc2OC)c(C)n1C | -28% | -6% | 4 | 13µM* | ? | -18%
SMILES | HT1080 IDH1KD tx | ELG1 DNA repair | IL-1B inflam inh | TDP1 cell noCPT | DT40 TDP1 CPT | HT1080-NT tox
O=c1cc(N2CCCCC2)[nH]c(=O)n1C1CCCCC1 | -1% | 11% | 7 | 0% | -19% | -4%
C[C@H](NC(=O)c1ccco1)C(=O)Nc1cc(S(=O)(=O)N2CCCC2)ccc1OCC(F)(F)F | -1% | 4% | 9 | -2% | -14% | 6%
CC1CCCN(S(=O)(=O)c2ccc3c(c2)CCN3C(=O)CCC(=O)O)C1 (stereo unspecified) | · | · | · | 2% | 6% | ·
CS(=O)(=O)c1ccc(C(=O)Nc2ccccc2N2CCOCC2)c(Cl)c1 | 10% | -15% | -7 | -15% | 1% | 4%
Cc1ccc2nc(-c3ccc(C)o3)c(Nc3ccc4c(c3)OCO4)n2c1 | 0% | · | · | ? | ? | 4%
C[C@@H]1c2ccccc2N2C[C@H](Cc3ccc(C(=O)c4ccccc4)cc3)C[C@@H]12 | -4% | · | -4 | ? | -13% | -1%
Cc1cccc(C)c1NC(=O)COC(=O)c1c2c(nc3ccccc13)/C(=C\c1ccc3c(c1)OCO3)CCC2 | -2% | ? | 13 | 18µM* | ? | -12%
Cc1ccn(CC(=O)N2CCCC(N3CCN(Cc4ccc5c(c4)OCO5)CC3)C2)n1 (stereo unspecified) | -16% | 2% | 22 | -3% | 5% | 1%
CN(C(=O)COC(=O)/C=C/c1cn(-c2ccccc2)nc1-c1ccc2c(c1)OCCO2)C1CCS(=O)(=O)C1 (stereo unspecified) | -2% | 21µM* | ? | 15µM* | ? | -3%
C[C@@H](C(=O)NCC1CC1)[C@@H]1C[C@@]1(C)[C@@H](NC(=O)OCc1ccccc1)c1ccccc1 | 1% | -5% | -1 | 15µM* | ? | -2%
CCCc1nnc2n1N=C(c1ccc([N+](=O)[O-])cc1)CS2 | 10% | ? | 53 | -27% | 2% | 7%
O=C(O)CCC(=O)N1CCN(c2ncccc2C(F)(F)F)CC1 | 15% | 10% | 14 | 33% | 3% | 10%
COCCCNCCOCCOc1ccc(Cl)cc1C(C)(C)C | ? | -13% | -14 | 10µM* | 16µM* | -28%
CC(Oc1ccc2ccccc2c1)C(=O)NNC(=O)Nc1ccccc1 (stereo unspecified) | 2% | 0% | 0 | -15% | -3% | -5%
